Assay results: the supplement of paper PMC7411054
Structures can show the parent of a compound that is named as a salt.

Key:
Conditions in all cases: treatment time: 24 h
[1] = tested on: HepG2-GM130-SQSTM1; test: lowest phenotypically active concentration; higher = less potent
Procedure, shortened: (§1)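 The reporter lines, fifteen in total and built by gene editing in A549, HepG2 and WPMY1 cells, used BFP for segmentation alongside GFP and RFP/FusionRed markers. Each was treated at 0.3, 1, 3 or 9 µM for 24 h in four wells and then imaged live, with live-cell features normalised to solvent control wells. Deviation meant ≥3 of 4 wells beyond the 95th percentile of control Euclidean distances; reproducibility meant a median replicate Pearson correlation above the 95th percentile of non-replicates. Only conditions meeting both were scored as phenotypically active.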

[2] = tested on: A549-ACTB-RAB5A; test: phenotypically active (imaging signature differs from DMSO and reproducible) at any of 0.3-9 uM (binary (1 = active, 0 = inactive)); higher = active
Procedure, shortened: as §1

[3] = tested on: A549-CANX-COX4; test: as above
Procedure, shortened: as §1

[4] = tested on: A549-GM130-SQSTM1; test: as above
Procedure, shortened: as §1

[5] = tested on: A549-TP53BP1-CLTA; test: as above
Procedure, shortened: as §1

[6] = tested on: A549-TUBA1B-RELA; test: as above
Procedure, shortened: as §1

[7] = tested on: HepG2-ACTB-RAB5A; test: as above
Procedure, shortened: as §1

[8] = tested on: HepG2-CANX-COX4; test: as above
Procedure, shortened: as §1

[9] = tested on: HepG2-GM130-SQSTM1; test: as above
Procedure, shortened: as §1

[10] = tested on: HepG2-TP53BP1-CLTA; test: as above
Procedure, shortened: as §1

[11] = tested on: HepG2-TUBA1B-RELA; test: as above
Procedure, shortened: as §1

[12] = tested on: WPMY1-ACTB-RAB5A; test: as above
Procedure, shortened: as §1

[13] = tested on: WPMY1-CANX-COX4; test: as above
Procedure, shortened: as §1

[14] = tested on: WPMY1-GM130-SQSTM1; test: as above
Procedure, shortened: as §1

[15] = tested on: WPMY1-TP53BP1-CLTA; test: as above
Procedure, shortened: as §1

[16] = tested on: WPMY1-TUBA1B-RELA; test: as above
Procedure, shortened: as §1

[17] = tested on: WPMY1-GM130-SQSTM1; test: lowest phenotypically active concentration; higher = less potent
Procedure, shortened: as §1

Structure (SMILES)	lowest phenotypically active concentration [1]	phenotypically active [2]	phenotypically active [3]	phenotypically active [4]	phenotypically active [5]	phenotypically active [6]	phenotypically active [7]	phenotypically active [8]	phenotypically active [9]	phenotypically active [10]	phenotypically active [11]	phenotypically active [12]	phenotypically active [13]	phenotypically active [14]	phenotypically active [15]	phenotypically active [16]	lowest phenotypically active concentration [17]
CCOc1ccc2nc(S(N)(=O)=O)sc2c1 [ethoxzolamide]	9 µM	0 (inactive)	0 (inactive)	0 (inactive)	0 (inactive)	0 (inactive)	0 (inactive)	0 (inactive)	1 (active)	0 (inactive)	0 (inactive)	0 (inactive)	0 (inactive)	0 (inactive)	0 (inactive)	0 (inactive)	
CC(C)Cc1ccc(C(C)C(=O)O)cc1 (stereo unspecified) [ibuprofen]		0 (inactive)	0 (inactive)	0 (inactive)		0 (inactive)	0 (inactive)	0 (inactive)	0 (inactive)		0 (inactive)	0 (inactive)	0 (inactive)	0 (inactive)		0 (inactive)	
C=C[C@H]1C[N@@]2CC[C@H]1C[C@@H]2[C@@H](O)c1ccnc2ccc(OC)cc12 [quinidine]		0 (inactive)	0 (inactive)	0 (inactive)		0 (inactive)	0 (inactive)	0 (inactive)	0 (inactive)		0 (inactive)	0 (inactive)	0 (inactive)	0 (inactive)		0 (inactive)	
C[C@@H](Oc1cc(-c2cnn(C3CCNCC3)c2)cnc1N)c1c(Cl)ccc(F)c1Cl [Crizotinib]			1 (active)	1 (active)	1 (active)		1 (active)	1 (active)		1 (active)	1 (active)	1 (active)	1 (active)	1 (active)	1 (active)	1 (active)	
CCN(CC)CCOC(=O)C1(C2CCCCC2)CCCCC1 [dicycloverine]			0 (inactive)		0 (inactive)		0 (inactive)	0 (inactive)	0 (inactive)	0 (inactive)	0 (inactive)	0 (inactive)	0 (inactive)	0 (inactive)	0 (inactive)	0 (inactive)	
O=c1c(O)c(-c2ccc(O)c(O)c2)oc2cc(O)cc(O)c12 [Quercetin]		0 (inactive)	0 (inactive)	0 (inactive)	0 (inactive)	0 (inactive)	0 (inactive)	0 (inactive)	0 (inactive)	0 (inactive)	0 (inactive)	0 (inactive)	0 (inactive)	1 (active)	0 (inactive)	0 (inactive)	9 µM
CCCN[C@H]1CCc2nc(N)sc2C1 [pramipexole]		0 (inactive)	0 (inactive)	0 (inactive)	0 (inactive)	0 (inactive)	0 (inactive)	0 (inactive)	0 (inactive)	0 (inactive)	0 (inactive)	0 (inactive)	0 (inactive)	1 (active)	0 (inactive)	0 (inactive)	9 µM
Nc1nc2ccc(OC(F)(F)F)cc2s1 [riluzole]			0 (inactive)		0 (inactive)		0 (inactive)	0 (inactive)	0 (inactive)	0 (inactive)	0 (inactive)	0 (inactive)	0 (inactive)	0 (inactive)	0 (inactive)	0 (inactive)	
COc1ccc2c3c(c(=O)n(C)c2c1OC)C=CC(C)(C)O3 [Veprisine]		0 (inactive)	0 (inactive)	0 (inactive)	0 (inactive)	0 (inactive)	0 (inactive)	0 (inactive)	0 (inactive)	0 (inactive)	0 (inactive)	0 (inactive)	0 (inactive)	1 (active)	1 (active)	0 (inactive)	9 µM
OC(CCN1CCCCC1)(c1ccccc1)C1CCCCC1 (stereo unspecified) [trihexyphenidyl]			0 (inactive)		0 (inactive)		0 (inactive)	0 (inactive)	0 (inactive)	0 (inactive)	0 (inactive)	0 (inactive)	0 (inactive)	0 (inactive)	0 (inactive)	0 (inactive)	
CC[C@@H]1C(=O)OC[C@@H]1Cc1cncn1C [Pilocarpine hydrochloride]			0 (inactive)		0 (inactive)		0 (inactive)	0 (inactive)	0 (inactive)	0 (inactive)	0 (inactive)	0 (inactive)	0 (inactive)	0 (inactive)	0 (inactive)	0 (inactive)	
COc1cc2nc(N3CCN(C(=O)c4ccco4)CC3)nc(N)c2cc1OC [prazosin]		0 (inactive)	0 (inactive)	0 (inactive)		0 (inactive)	0 (inactive)	1 (active)	0 (inactive)		1 (active)	0 (inactive)	0 (inactive)	0 (inactive)		0 (inactive)	
CCCCCCCN(CC)CCCC(O)c1ccc(NS(C)(=O)=O)cc1 (stereo unspecified) [ibutilide]		0 (inactive)	0 (inactive)	0 (inactive)	0 (inactive)	0 (inactive)	0 (inactive)	0 (inactive)	0 (inactive)	0 (inactive)	0 (inactive)	0 (inactive)	0 (inactive)	1 (active)	0 (inactive)	0 (inactive)	3 µM
